Results reported in PubChem BioAssay (NCI).
The panel holds about 79,000 compounds, 15% with a hit somewhere; the sample as a whole holds those more often. Activity calls are given as the source filed them. Cut-off read from the data, not from the text of the source: active = growth inhibition above about 70%; inactive = the rest.

Assay: NCI Yeast Anticancer Drug Screen. Data for the mlh1 rad18 strain (AID 175)
Settings: S. cerevisiae mlh1 rad18 strain growth inhibition; at 5.0 µM (retest, dose inferred, filed as 0.5); hits give high values
Procedure, shortened: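 In this whole-cell yeast screen, a strain with altered DNA damage repair is challenged with compound, and its growth is measured against matched vehicle-treated controls.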
With `CCN(CC)CCOC(=O)C1CCCCC1C(=O)C1CCCCC1` (stereo not given) the growth inhibition was 1% (inactive).
In the case of `O=c1c2cc(Br)ccc2ncn1COCc1ccccc1`, the growth inhibition is reported as 27% (inactive).
With `C=C1C(=O)OC2C1CCC(=C)C1CC(O)C(=C)C12` (stereo not given) the growth inhibition was 8% (inactive).
In the case of `CCC(CC)=NNc1ccc([N+](=O)[O-])cc1`, the growth inhibition is reported as 11% (inactive).
With `CCN(CC)CCNc1ccc(C)c2oc3ccc(O)cc3c(=O)c12` the growth inhibition was -1% (inactive).
In the case of `CCOC(=O)C[P+](c1ccc(C)cc1)(c1ccc(C)cc1)c1ccc(C)cc1`, the growth inhibition is reported as 6% (inactive).
With `Cc1ccc(C)c(C(=O)/C=C/C(=O)O)c1` the growth inhibition was 42% (inactive).
For `CCCC/C=C(/CCCCOCOCCOC)[Si](C)(C)C`, the growth inhibition was -8% (inactive).
In the case of `C=C1C2Oc3ccccc3C1N(c1ccccc1)O2` (stereo not given), the growth inhibition is reported as 5% (inactive).
With `NC(=O)N/N=C1/CC2CCCCC2c2ccccc21` (stereo not given) the growth inhibition was -6% (inactive).
With `CC(CCN)(CCN)[N+](=O)[O-]` the growth inhibition was 4% (inactive).
For `COC(=O)/C=C(\NC1CC(OC2C[C@](O)(C(C)=O)Cc3c(O)c4c(c(O)c32)C(=O)c2c(OC)cccc2C4=O)OC(C)C1O)C(=O)OC` (stereo not given in full), the growth inhibition was -6% (inactive).
With `CCOc1ccc(N=Nc2ccccc2)cc1` the growth inhibition was -9% (inactive).
In the case of `O=C(CNS(=O)(=O)Cc1ccccc1)NCC(=O)NNc1ccccc1`, the growth inhibition is reported as 31% (inactive).
In the case of `CC1(C)c2ccccc2Cc2cc3ccccc3nc21`, the growth inhibition is reported as -1% (inactive).
For `CC(=O)Nc1ccc(C(C)(C)c2ccc(C)cc2)cc1`, the growth inhibition was -1% (inactive).
In the case of `CC[C@]1(O)C[C@H]2[C@@H]3CCc4cc(OC)ccc4[C@H]3CC[C@]2(C)[C@H]1O`, the growth inhibition is reported as -4% (inactive).
With `CCCCSc1nc2c([nH]1)c(=S)n(C)c(=S)n2C` the growth inhibition was -7% (inactive).
In the case of `CN(Cc1cc(C(C)(C)C)cc(Br)c1O)Cc1cc(C(C)(C)C)cc(Br)c1O`, the growth inhibition is reported as -8% (inactive).
In the case of `Oc1cc2c(cc1C(c1ccc(F)cc1)N1CCCCC1)OCO2` (stereo not given), the growth inhibition is reported as -1% (inactive).
With `CCCCCCCN(CCCCCCC)CC(O)Cc1cc2c(c3ccccc13)CCCC2` (stereo not given) the growth inhibition was 24% (inactive).
For `Cc1c2ccncc2c(C)c2c1sc1ccccc12`, the growth inhibition was 77% (active).
In the case of `c1ccc2c(c1)OCC(CNCCNCC1COc3ccccc3O1)O2` (stereo not given), the growth inhibition is reported as 75% (active).
With `CC(C)(C)c1ccc(Sc2ncnc3ccccc23)cc1` the growth inhibition was -6% (inactive).
With `C(#Cc1ccccc1)Sc1ccccc1` the growth inhibition was 4% (inactive).
With `CCOC(=O)NC(NNc1ccc([N+](=O)[O-])cc1[N+](=O)[O-])(C(F)(F)F)C(F)(F)F` the growth inhibition was 4% (inactive).
In the case of `O=C1/C(=C/c2cccc(O)c2)COc2ccccc21`, the growth inhibition is reported as 77% (active).
For `CNC1=C2NC(=O)/C(C)=C\C=C\C(C)C(O)C(C)C(O)C(C)C(OC(C)=O)C(C)C(OC)/C=C/OC3(C)Oc4c(C)c(O)c(c(c4C3=O)C1=O)C2=O` (stereo not given), the growth inhibition was -4% (inactive).
In the case of `COc1ccc(Cc2c(-c3ccc(C)cc3)n[nH]c(=O)c2C2C(=O)N(c3ccccc3)N=C2c2ccccc2)cc1` (stereo not given), the growth inhibition is reported as 47% (inactive).
For `Cc1ccc(Cc2n[nH]c(=O)n2N2C(=O)c3ccccc3C2=O)cc1`, the growth inhibition was 13% (inactive).
In the case of `COc1cc2c(c(C3C(=O)N(C)c4ccc(Br)cc43)c1OC)OCO2` (stereo not given), the growth inhibition is reported as 4% (inactive).
For `CCCCCCCCC1N(C)CCCN1C`, the growth inhibition was -102% (inactive).
For `C1=Cc2ccccc2/C1=C/c1ccccc1`, the growth inhibition was 0% (inactive).
For `COC(=O)c1ccc2ccccc2c1C(=O)c1ccc(F)cc1`, the growth inhibition was 2% (inactive).
With `CCNC(=S)N/N=C(/C)c1cccc(/C(C)=N\NC(=S)NCC)n1` the growth inhibition was 12% (inactive).
With `c1ccc2c(c1)ccc1ncccc12` the growth inhibition was 6% (inactive).
For `Cc1nc(N)nn1C`, the growth inhibition was 1% (inactive).
In the case of `COC(=O)C1=C(C)NC(C)=C(C(=O)OC)C1c1ccc(NCc2ccccc2)c([N+](=O)[O-])c1`, the growth inhibition is reported as 0% (inactive).
For `CCc1ccccc1NC(=O)C(C#N)C1=C(Cl)C(=O)c2ccccc2C1=O` (stereo not given), the growth inhibition was 44% (inactive).
With `O=C(O)c1ccc2ccccc2c1C(=O)c1cccc2ccccc12` the growth inhibition was -5% (inactive).

Same assay, conditions: S. cerevisiae mlh1 rad18 strain growth inhibition; at 50.0 µM (retest, dose inferred, filed as 5.0); hits give high values
With `CCN(CC)CCOC(=O)C1CCCCC1C(=O)C1CCCCC1` (stereo not given) the growth inhibition was 1% (inactive).
In the case of `O=c1c2cc(Br)ccc2ncn1COCc1ccccc1`, the growth inhibition is reported as 24% (inactive).
For `C=C1C(=O)OC2C1CCC(=C)C1CC(O)C(=C)C12` (stereo not given), the growth inhibition was 70% (active).
With `CCC(CC)=NNc1ccc([N+](=O)[O-])cc1` the growth inhibition was 97% (active).
With `CCN(CC)CCNc1ccc(C)c2oc3ccc(O)cc3c(=O)c12` the growth inhibition was 43% (inactive).
With `CCOC(=O)C[P+](c1ccc(C)cc1)(c1ccc(C)cc1)c1ccc(C)cc1` the growth inhibition was 93% (active).
In the case of `Cc1ccc(C)c(C(=O)/C=C/C(=O)O)c1`, the growth inhibition is reported as 98% (active).
With `CCCC/C=C(/CCCCOCOCCOC)[Si](C)(C)C` the growth inhibition was 4% (inactive).
For `C=C1C2Oc3ccccc3C1N(c1ccccc1)O2` (stereo not given), the growth inhibition was 35% (inactive).
For `NC(=O)N/N=C1/CC2CCCCC2c2ccccc21` (stereo not given), the growth inhibition was 94% (active).
With `CC(CCN)(CCN)[N+](=O)[O-]` the growth inhibition was 9% (inactive).
For `COC(=O)/C=C(\NC1CC(OC2C[C@](O)(C(C)=O)Cc3c(O)c4c(c(O)c32)C(=O)c2c(OC)cccc2C4=O)OC(C)C1O)C(=O)OC` (stereo not given in full), the growth inhibition was 98% (active).
In the case of `CCOc1ccc(N=Nc2ccccc2)cc1`, the growth inhibition is reported as -49% (inactive).
For `O=C(CNS(=O)(=O)Cc1ccccc1)NCC(=O)NNc1ccccc1`, the growth inhibition was 76% (active).
For `CC1(C)c2ccccc2Cc2cc3ccccc3nc21`, the growth inhibition was 98% (active).
In the case of `CC(=O)Nc1ccc(C(C)(C)c2ccc(C)cc2)cc1`, the growth inhibition is reported as 96% (active).
For `CC[C@]1(O)C[C@H]2[C@@H]3CCc4cc(OC)ccc4[C@H]3CC[C@]2(C)[C@H]1O`, the growth inhibition was 99% (active).
With `CCCCSc1nc2c([nH]1)c(=S)n(C)c(=S)n2C` the growth inhibition was 86% (active).
In the case of `CN(Cc1cc(C(C)(C)C)cc(Br)c1O)Cc1cc(C(C)(C)C)cc(Br)c1O`, the growth inhibition is reported as 84% (active).
For `Oc1cc2c(cc1C(c1ccc(F)cc1)N1CCCCC1)OCO2` (stereo not given), the growth inhibition was 88% (active).
With `CCCCCCCN(CCCCCCC)CC(O)Cc1cc2c(c3ccccc13)CCCC2` (stereo not given) the growth inhibition was 97% (active).
For `Cc1c2ccncc2c(C)c2c1sc1ccccc12`, the growth inhibition was 91% (active).
With `c1ccc2c(c1)OCC(CNCCNCC1COc3ccccc3O1)O2` (stereo not given) the growth inhibition was 74% (active).
In the case of `CC(C)(C)c1ccc(Sc2ncnc3ccccc23)cc1`, the growth inhibition is reported as 87% (active).
In the case of `C(#Cc1ccccc1)Sc1ccccc1`, the growth inhibition is reported as 11% (inactive).
For `CCOC(=O)NC(NNc1ccc([N+](=O)[O-])cc1[N+](=O)[O-])(C(F)(F)F)C(F)(F)F`, the growth inhibition was 98% (active).
For `O=C1/C(=C/c2cccc(O)c2)COc2ccccc21`, the growth inhibition was 97% (active).
For `CNC1=C2NC(=O)/C(C)=C\C=C\C(C)C(O)C(C)C(O)C(C)C(OC(C)=O)C(C)C(OC)/C=C/OC3(C)Oc4c(C)c(O)c(c(c4C3=O)C1=O)C2=O` (stereo not given), the growth inhibition was 64% (inactive).
With `COc1ccc(Cc2c(-c3ccc(C)cc3)n[nH]c(=O)c2C2C(=O)N(c3ccccc3)N=C2c2ccccc2)cc1` (stereo not given) the growth inhibition was 94% (active).
In the case of `Cc1ccc(Cc2n[nH]c(=O)n2N2C(=O)c3ccccc3C2=O)cc1`, the growth inhibition is reported as 12% (inactive).
In the case of `COc1cc2c(c(C3C(=O)N(C)c4ccc(Br)cc43)c1OC)OCO2` (stereo not given), the growth inhibition is reported as 10% (inactive).
With `CCCCCCCCC1N(C)CCCN1C` the growth inhibition was 98% (active).
For `C1=Cc2ccccc2/C1=C/c1ccccc1`, the growth inhibition was 97% (active).
For `COC(=O)c1ccc2ccccc2c1C(=O)c1ccc(F)cc1`, the growth inhibition was 95% (active).
In the case of `CCNC(=S)N/N=C(/C)c1cccc(/C(C)=N\NC(=S)NCC)n1`, the growth inhibition is reported as 22% (inactive).
With `c1ccc2c(c1)ccc1ncccc12` the growth inhibition was 43% (inactive).
For `Cc1nc(N)nn1C`, the growth inhibition was 2% (inactive).
In the case of `COC(=O)C1=C(C)NC(C)=C(C(=O)OC)C1c1ccc(NCc2ccccc2)c([N+](=O)[O-])c1`, the growth inhibition is reported as 71% (active).
In the case of `CCc1ccccc1NC(=O)C(C#N)C1=C(Cl)C(=O)c2ccccc2C1=O` (stereo not given), the growth inhibition is reported as 97% (active).
With `O=C(O)c1ccc2ccccc2c1C(=O)c1cccc2ccccc12` the growth inhibition was 15% (inactive).
